Our source for the growth values is PubChem BioAssay (NCI).

Common to all, as to experiment: NCI-60 one-dose screen, 48 h (100 = growth as untreated, 0 = no growth, -100 = all killed)
One assay deals with NCI-H23 lung. Particulars: 10 µM unless noted.
For a further assay, the system named is NCI-H226 lung. Particulars: 10 µM unless noted.
The test system of the next assay is NCI-H322M lung. Particulars: 10 µM unless noted.
The test system of the next assay is HOP-62 NSCLC. The following applies: 10 µM unless noted.
The test system of another assay is NCI-H460 lung. The following applies: 10 µM unless noted.
The next assay has as its system HOP-92 NSCLC. The following applies: 10 µM.
In another assay the test system is NCI-H522 lung. The following applies: 10 µM.
The next assay concerns A549/ATCC NSCLC. The following applies: 10 µM unless noted.
Another assay concerns 786-0 renal. The following applies: 10 µM unless noted.
In another assay the test system is COLO 205 colon. Particulars: 10 µM unless noted.

“And” between values parts separate entries of the source, which are not always exact repeats. Equal entries are not always repeated. About 83,000 compounds went through this panel and 20% of them were active in at least one assay; those are over-represented in the sample as a whole.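 Each cell line was grown in a 96-well plate and treated with one concentration of compound for 48 hours. Values below 10 were considered active.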 A number with no mark means an inactive call. The source made the active and inactive calls.

Take `c1ccc2c(c1)OC1OC2Oc2ccccc21`: the growth was 98.3% with NCI-H23 lung; 94.3% with NCI-H226 lung; 104% in the assay on NCI-H322M lung; 98.8% in the assay with HOP-62 NSCLC; 99.4% in the assay on NCI-H460 lung; 101% with HOP-92 NSCLC. Further, the growth with NCI-H522 lung is 87%; in the assay on A549/ATCC NSCLC, 96.9%; with 786-0 renal, 100%.

Turning to `O=C1c2c(O)ccc(O)c2C(=O)c2c(NCCNCCO)ccc(NCCNCCO)c21`, the growth in the assay on NCI-H23 lung is -59% (active) and -79.5% (active); in the assay on NCI-H226 lung it was -55.7% (active) and -60.1% (active); in the assay with NCI-H322M lung it was -29.2% (active) and -9.24% (active); in the assay on HOP-62 NSCLC, -53.4% (active) and -65.5% (active); in the assay on NCI-H460 lung, -57% (active) and -52.8% (active); in the assay with HOP-92 NSCLC, -56.9% (active). Moreover, the growth was -91.7% (active) and -66.8% (active) with NCI-H522 lung; -51.4% (active) and -77.6% (active) in the assay with A549/ATCC NSCLC; -15.8% (active) and -50.5% (active) in the assay on 786-0 renal; -69.5% (active) and -74.4% (active) in the assay with COLO 205 colon.

Regarding `O=c1[nH]cnc2c1ncn2C1OC(CO)C(O)C1O` (stereo not drawn), the growth in the assay on NCI-H23 lung is 116% and 104% and 109%; in the assay with NCI-H226 lung, 108% and 103% and 97.4%; in the assay on NCI-H322M lung it was 112% and 137% and 102%; in the assay with HOP-62 NSCLC, 104% and 110% and 96.5%; with HOP-92 NSCLC it was 84.1% and 79.4% and 115%; in the assay with NCI-H522 lung it was 107% and 100% and 93.2%. In addition, the growth is 112% and 102% and 107% in the assay on A549/ATCC NSCLC; 106% and 111% and 107% in the assay on 786-0 renal.

As to `CC1(C)COC(=S)N1`, the growth with NCI-H23 lung was 101%; in the assay on NCI-H226 lung, 94.5%; with NCI-H322M lung, 101%; in the assay on HOP-62 NSCLC, 99.8%; in the assay with NCI-H460 lung, 113%; with NCI-H522 lung, 85.2%. Further, the growth is 99.7% in the assay on 786-0 renal and 124% in the assay with COLO 205 colon.

Take `CC(C)NCC(O)c1ccc(O)c(O)c1` (stereo not drawn): the growth with NCI-H23 lung is 98.6% and 68.3% and 98.2%; in the assay with NCI-H226 lung, 88.4% and 114% and 98.8%; in the assay with NCI-H322M lung, 92.1% and 96.7% and 106%; with HOP-62 NSCLC, 97.9% and 90.6% and 86.7%; in the assay on HOP-92 NSCLC, 60.1% and 59% and 68.4%; in the assay on NCI-H522 lung, 82.4% and 140%. The growth in the assay on 786-0 renal was 94.9% and 90.6% and 99.7%; in the assay on COLO 205 colon it was 107% and 114% and 104%.

As for `Fc1ccc([I+]c2ccc(F)cc2)cc1`, the growth in the assay on NCI-H23 lung is 53.7%; with NCI-H226 lung, 71.8%; with NCI-H322M lung it was 76.1%; in the assay on HOP-62 NSCLC, 78.7%; with HOP-92 NSCLC, 67.8%; in the assay with NCI-H522 lung, 68.8%. Also, the growth with A549/ATCC NSCLC was 80.9%.

With `O=C(Cc1ccccc1)c1ccc(O)c(Cl)c1`, the growth was 24% in the assay on NCI-H23 lung; 83.7% with NCI-H226 lung; 80% with NCI-H322M lung; 70.4% with HOP-62 NSCLC; 32.3% in the assay on NCI-H460 lung; 57.6% with HOP-92 NSCLC. Besides, the results for the growth in the assay with NCI-H522 lung and with 786-0 renal were 10.3% and 26.8%, respectively.

As to `CC(=O)NCC(=O)c1ccc([N+](=O)[O-])cc1`, the growth was 95% in the assay on NCI-H23 lung; 98% in the assay with NCI-H226 lung; 103% with NCI-H322M lung; 95.8% in the assay with HOP-62 NSCLC; 108% in the assay on HOP-92 NSCLC; 109% in the assay with NCI-H522 lung. The growth is 103% in the assay on 786-0 renal and 105% in the assay on COLO 205 colon.

For the molecule `OC1COC(OCc2ccccc2)C(O)C1O` (stereo not drawn), the growth in the assay with NCI-H23 lung was 106%; in the assay on NCI-H226 lung it was 98.1%; in the assay with NCI-H322M lung, 90.6%; in the assay with HOP-62 NSCLC it was 101%; with NCI-H460 lung, 106%; in the assay on 786-0 renal it was 105%.

On to `Nc1ccc2c(O)cc(S(=O)(=O)O)cc2c1`, for which the growth in the assay with NCI-H23 lung is 93.8% and 96.2%; with NCI-H226 lung, 96% and 91.9%; in the assay with NCI-H322M lung, 103% and 119%; in the assay on HOP-62 NSCLC, 86.1% and 92.4%; in the assay with NCI-H460 lung, 98.4% and 102%; with HOP-92 NSCLC it was 80.9%. For the same molecule, the growth with NCI-H522 lung was 106% and 88.1%; in the assay on A549/ATCC NSCLC, 105% and 92.1%; with 786-0 renal it was 98.9% and 105%.

`COc1cc(C(O)C2C(=O)OCC2C2(c3ccc4c(c3)OCO4)SCCCS2)cc(OC)c1OC` (stereo not drawn): the growth in the assay on NCI-H23 lung is 93.8%; with NCI-H226 lung it was 100%; with NCI-H322M lung, 104%; in the assay with HOP-62 NSCLC it was 101%; with HOP-92 NSCLC it was 77.8%; in the assay with NCI-H522 lung, 86.5%. In addition, the growth in the assay with A549/ATCC NSCLC is 97.1%; with 786-0 renal, 103%; with COLO 205 colon it was 94.2%.

As for `CCc1cc(C)cc(O)c1`, the growth in the assay on NCI-H23 lung is 107%; in the assay with NCI-H226 lung, 99.4%; in the assay with NCI-H322M lung it was 105%; in the assay on HOP-62 NSCLC, 106%; in the assay on NCI-H460 lung it was 110%; in the assay with HOP-92 NSCLC, 91.7%. Moreover, the values for the growth in the assay with NCI-H522 lung and in the assay on 786-0 renal were 90.1% and 104%, respectively.
